# Test results from PubChem BioAssay (NCATS).
# Records with an inconclusive call do not appear. Entries that show only a call come without a potency. A number with no mark means an inactive call. Activity calls are given as the source filed them. Calls follow the shape of the dose curve; as a rule, active = well fitted curve in the direction sought with a large enough effect; inconclusive = small, poorly fitted or top-dose-only effect, or another doubt; inactive = no such curve, though single readings can be large; an effect the other way counts as inactive or inconclusive.
# Tests used:
# [1] = biological target: Rap guanine nucleotide exchange factor 3 (Homo sapiens) (UniProt O95398); test: Confirmatory qHTS for agonist of cAMP-regulated guanine nucleotide exchange factor 3 (EPAC1) (AID 1645881);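 also: EPAC1 catalysed release of BODIPY-GDP from Rap1B seen as fluorescence loss; nearly all actives have a fitted effect of over 75% in size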
# Rap guanine nucleotide exchange factor 3 (Homo sapiens), sequence (O95398 whole entry, looked up): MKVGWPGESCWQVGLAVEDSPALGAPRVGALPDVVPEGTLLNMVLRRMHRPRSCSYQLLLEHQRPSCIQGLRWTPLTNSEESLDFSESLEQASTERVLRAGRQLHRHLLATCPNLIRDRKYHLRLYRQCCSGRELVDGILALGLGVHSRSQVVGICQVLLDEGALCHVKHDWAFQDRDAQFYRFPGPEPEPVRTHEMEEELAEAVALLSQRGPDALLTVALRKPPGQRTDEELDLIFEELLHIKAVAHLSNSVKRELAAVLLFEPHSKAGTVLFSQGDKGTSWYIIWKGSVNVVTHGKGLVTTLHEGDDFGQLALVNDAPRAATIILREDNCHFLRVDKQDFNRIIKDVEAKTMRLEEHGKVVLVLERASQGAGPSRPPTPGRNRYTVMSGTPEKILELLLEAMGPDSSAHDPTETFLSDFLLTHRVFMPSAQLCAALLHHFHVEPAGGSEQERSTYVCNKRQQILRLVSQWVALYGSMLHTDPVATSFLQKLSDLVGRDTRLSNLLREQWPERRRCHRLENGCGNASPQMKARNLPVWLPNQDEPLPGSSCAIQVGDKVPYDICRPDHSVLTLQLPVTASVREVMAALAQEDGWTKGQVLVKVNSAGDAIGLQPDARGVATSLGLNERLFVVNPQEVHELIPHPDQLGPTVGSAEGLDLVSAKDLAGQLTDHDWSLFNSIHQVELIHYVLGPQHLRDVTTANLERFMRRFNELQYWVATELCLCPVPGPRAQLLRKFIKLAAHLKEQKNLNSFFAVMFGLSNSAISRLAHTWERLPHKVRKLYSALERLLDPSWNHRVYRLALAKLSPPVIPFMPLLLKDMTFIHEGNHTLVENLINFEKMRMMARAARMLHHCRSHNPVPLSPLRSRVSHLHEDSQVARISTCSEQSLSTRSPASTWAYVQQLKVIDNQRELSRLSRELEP
# [2] = biological target: Rap guanine nucleotide exchange factor 4 (Homo sapiens) (UniProt Q8WZA2); test: Confirmatory qHTS for agonist of cAMP-regulated guanine nucleotide exchange factor 4 (EPAC2) (AID 1645884);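 also: nucleotide exchange releases bodipy-GDP from Rap1 and this lowers its fluorescence; nearly all actives have a fitted effect of over 65% in size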
# Rap guanine nucleotide exchange factor 4 (Homo sapiens), sequence (Q8WZA2 whole entry, looked up): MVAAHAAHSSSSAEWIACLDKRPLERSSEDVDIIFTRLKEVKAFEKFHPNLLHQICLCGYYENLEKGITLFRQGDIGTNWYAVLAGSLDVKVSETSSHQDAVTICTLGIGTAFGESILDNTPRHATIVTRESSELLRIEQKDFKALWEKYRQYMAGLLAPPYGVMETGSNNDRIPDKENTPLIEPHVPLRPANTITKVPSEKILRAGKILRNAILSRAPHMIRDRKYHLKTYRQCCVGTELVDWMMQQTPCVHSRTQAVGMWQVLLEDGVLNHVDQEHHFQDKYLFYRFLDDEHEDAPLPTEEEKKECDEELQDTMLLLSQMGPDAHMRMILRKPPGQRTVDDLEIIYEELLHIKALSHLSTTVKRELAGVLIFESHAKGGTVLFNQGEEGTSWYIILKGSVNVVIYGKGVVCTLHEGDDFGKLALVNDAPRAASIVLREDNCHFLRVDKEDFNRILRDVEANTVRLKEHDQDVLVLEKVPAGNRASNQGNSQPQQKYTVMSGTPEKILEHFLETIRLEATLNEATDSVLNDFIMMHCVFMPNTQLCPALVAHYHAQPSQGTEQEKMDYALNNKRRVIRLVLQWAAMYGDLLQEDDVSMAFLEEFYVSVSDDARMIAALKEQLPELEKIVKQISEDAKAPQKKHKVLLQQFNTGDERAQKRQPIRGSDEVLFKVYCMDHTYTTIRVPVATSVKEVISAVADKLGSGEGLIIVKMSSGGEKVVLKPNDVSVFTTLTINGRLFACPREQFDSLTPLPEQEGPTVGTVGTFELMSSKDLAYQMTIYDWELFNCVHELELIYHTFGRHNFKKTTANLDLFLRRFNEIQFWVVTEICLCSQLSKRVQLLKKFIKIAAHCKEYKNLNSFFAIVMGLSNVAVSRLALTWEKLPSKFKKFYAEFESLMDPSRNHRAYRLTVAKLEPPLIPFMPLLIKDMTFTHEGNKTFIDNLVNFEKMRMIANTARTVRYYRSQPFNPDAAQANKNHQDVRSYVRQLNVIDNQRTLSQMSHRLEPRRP
# [3] = biological target: Rap guanine nucleotide exchange factor 4 (Homo sapiens) (UniProt Q8WZA2); test: Confirmatory qHTS for antagonist of cAMP-regulated guanine nucleotide exchange factor 4 (EPAC2) (AID 1645885); also: nearly all actives have a fitted effect of over 25% in size; also: potency is read from the fitted curve at half-maximal effect
# [4] = biological target: Rap guanine nucleotide exchange factor 3 (Homo sapiens) (UniProt O95398); test: Counterscreen qHTS for antagonist of cAMP-regulated guanine nucleotide exchange factor 3 (EPAC1) (AID 1645888);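 also: fluorescence loss as bound BODIPY-GDP is released from Rap1B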
# Summary of the method: (§1)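 Measured: fluorescence of BODIPY-GDP bound to Rap1B, which falls as exchange proceeds. Conditions include 50 uM competing GDP, 5 and 30 min reads, and a later cAMP challenge for antagonist detection.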
# [5] = biological target: Rap guanine nucleotide exchange factor 3 (Homo sapiens) (UniProt O95398); test: Counterscreen qHTS for agonist of cAMP-regulated guanine nucleotide exchange factor 3 (EPAC1) (AID 1645889); also: nearly all actives have a fitted effect of over 40% in size; also: potency is read from the fitted curve at half-maximal effect
# Summary of the method: as §1
Structure (SMILES),Potency [1],Potency [2],Potency [3],Potency [4],Potency [5],activation [2],"activity change, negative = inhibition [4]",activation [5]
O=C(COC(=O)c1ccc([N+](=O)[O-])s1)NCc1ccccc1,inactive,inactive,inactive,inactive,inactive,–,–,–
Cc1ccc(C(=O)c2no[n+]([O-])c2C(=O)c2ccc(C)cc2)cc1,inactive,inactive,inactive,inactive,inactive,–,–,–
CC(=O)Nc1ccc(S(=O)(=O)Nc2nc3ccccc3nc2-n2ccc(=NC(=O)c3ccccc3)cc2)cc1,inactive,–,inactive,–,–,"-0.645% [at 17.1 µM, percent relative to cAMP agonist control]",-23.7% [at 30.8 µM],5.94% [at 30.8 µM]
Cc1ccc(C(C)C)c(OCCCn2c(=O)oc3ccc(C)cc32)c1,inactive,inactive,inactive,inactive,inactive,–,–,–
COc1ccc(C(C)(NC(C)=O)c2nc(-c3cc(F)cc(F)c3)cs2)cc1 (stereo not given),inactive,–,inactive,–,–,"0% [at 17.1 µM, percent relative to cAMP agonist control]",-9.04% [at 30.8 µM],15% [at 30.8 µM]
COc1ccc(/C=N/NC(=O)c2cc(C(C)(C)C)[nH]n2)cc1COc1ccc(F)cc1F,inactive,–,inactive,–,–,"3.4% [at 17.1 µM, percent relative to cAMP agonist control]",-14.1% [at 30.8 µM],19.8% [at 30.8 µM]
Cc1ccccc1NC(=O)CN1C(=O)N/C(=C\c2ccccc2OCc2ccc(C(=O)O)cc2)C1=O,inactive,inactive,53.6 µM (active),inactive,inactive,–,–,–
C=CCn1c(C)cc(C2=NNC(=Nc3ccc(C)cc3)SC2)c1C,inactive,inactive,inactive,inactive,inactive,–,–,–
CC1(C(=O)NS(=O)(=O)c2ccc(Cl)cc2)CCN1C(=O)C1(c2ccccc2)CCCC1 (stereo not given),inactive,inactive,inactive,inactive,inactive,–,–,–
Cc1ccc(OCC(=O)Nc2ccc(N3CCCC3)cc2)cc1C,inactive,inactive,inactive,inactive,inactive,–,–,–
Cc1nnc(Sc2cc(NCCCO)c([N+](=O)[O-])c3nonc23)s1,inactive,–,inactive,–,8.91 µM (active),"3.11% [at 17.1 µM, percent relative to cAMP agonist control]",1.69% [at 30.8 µM],–
CCCCOc1c(Br)cc(/C=N/O)cc1OCC,inactive,–,inactive,–,–,"6.54% [at 17.1 µM, percent relative to cAMP agonist control]",-12% [at 30.8 µM],5.43% [at 30.8 µM]
COC(=O)c1ccc2nc(-c3ccco3)c(Cc3ccccc3)n2c1,inactive,–,inactive,–,–,"7.95% [at 17.1 µM, percent relative to cAMP agonist control]",-11.9% [at 30.8 µM],10% [at 30.8 µM]
Cn1c(=O)c2c(SCc3cccnc3)nc(CC(C)(C)C)nc2n(C)c1=O,inactive,–,inactive,–,–,"6.82% [at 17.1 µM, percent relative to cAMP agonist control]",-15.2% [at 30.8 µM],9.84% [at 30.8 µM]
O=C1C=CC(c2ccccc2)(c2ccccc2)CC1,inactive,–,inactive,–,–,"8.73% [at 17.1 µM, percent relative to cAMP agonist control]",-3.3% [at 30.8 µM],29.7% [at 30.8 µM]
Oc1cccc(-c2nc3ncccn3c2Nc2cccc(C(F)(F)F)c2)c1,inactive,inactive,inactive,inactive,inactive,–,–,–
Cc1ccc(-c2nn(-c3ccccc3)cc2C=C2SC(=S)N(CCS(=O)(=O)O)C2=O)cc1,inactive,–,inactive,–,–,"6.87% [at 17.1 µM, percent relative to cAMP agonist control]",-16.5% [at 30.8 µM],28% [at 30.8 µM]
N#CCC(=O)Nc1ccc(C(=O)OCC(=O)Nc2ccc3ccccc3c2)cc1,inactive,inactive,inactive,inactive,inactive,–,–,–
COc1ccc(-c2csc(C(C)(O)c3ccccc3)n2)cc1 (stereo not given),inactive,–,inactive,–,–,"5.7% [at 17.1 µM, percent relative to cAMP agonist control]",8.72% [at 30.8 µM],23.4% [at 30.8 µM]
CCc1nnc(NS(=O)(=O)c2ccc(NCc3cc(Cl)cc(Cl)c3O)cc2)s1,inactive,inactive,5.36 µM (active),inactive,inactive,–,–,–
Cc1onc(-c2c(F)cccc2Cl)c1C(=O)OCc1cnc(Cl)s1,inactive,inactive,26.9 µM (active),inactive,inactive,–,–,–

Structure (SMILES),Potency [1],Potency [2],Potency [3],Potency [4],Potency [5],activation [2],"activity change, negative = inhibition [4]",activation [5]
Brc1ccc(/C=N/Nc2nc3ccccc3o2)cc1,inactive,inactive,inactive,inactive,inactive,–,–,–
Cc1cccc(NC(=O)COC(=O)c2c(-c3ccccc3)noc2C)c1,inactive,–,inactive,–,–,"4.55% [at 17.1 µM, percent relative to cAMP agonist control]",-6.85% [at 30.8 µM],24.2% [at 30.8 µM]
COC(=O)c1cc(Sc2c(Cl)cccc2Cl)ccn1,inactive,inactive,30.1 µM (active),inactive,inactive,–,–,–
Oc1c(C(Nc2nccs2)c2ccc(C(F)(F)F)cc2)ccc2cccnc12 (stereo not given),inactive,–,inactive,–,–,"-2.43% [at 17.1 µM, percent relative to cAMP agonist control]",-18% [at 30.8 µM],3.72% [at 30.8 µM]
CCc1cc(-c2n[nH]c(C)c2-c2nc(C)cs2)c(O)cc1OC,inactive,–,inactive,–,–,"5.22% [at 17.1 µM, percent relative to cAMP agonist control]",-17% [at 30.8 µM],34.8% [at 30.8 µM]
CCOc1ccc2nc(NC3=NC(c4ccc(OC)cc4)CC(=O)N3)nc(C)c2c1 (stereo not given),inactive,–,inactive,–,–,"2.86% [at 17.1 µM, percent relative to cAMP agonist control]",-8.36% [at 30.8 µM],10.5% [at 30.8 µM]
CCc1ccc(-n2c(CCC(=O)O)ccc2-c2cccs2)cc1,inactive,inactive,inactive,inactive,inactive,–,–,–
CC1(C)C=Cc2cc(-c3coc4cc(O)cc(O)c4c3=O)cc(O)c2O1,inactive,inactive,inactive,inactive,inactive,–,–,–
O=C(Nc1nc2ccccc2[nH]1)C1CCN(S(=O)(=O)c2cccs2)CC1,inactive,inactive,inactive,inactive,inactive,–,–,–
Cc1cccc(NC(=O)CSCC(=O)N(C)CCOc2ccc(Cl)cc2)c1,inactive,inactive,inactive,inactive,inactive,–,–,–
COc1cc(Cl)cc(/C=N\NC(=O)c2ccc3c(c2)OCO3)c1O,inactive,inactive,inactive,inactive,inactive,–,–,–
C[C@H]1CN([C@@H](C)CO)C(=O)c2cccc(NC(=O)C3CC3)c2O[C@H]1CN(C)S(=O)(=O)c1ccccc1,inactive,inactive,inactive,inactive,inactive,–,–,–
CN(CC(=O)Nc1ccccc1C(F)(F)F)C(=O)c1cc(-c2cccs2)nn1-c1ccccc1,inactive,inactive,inactive,inactive,inactive,–,–,–
C=CCN1C(=O)/C(=C/c2ccc(OCC(=O)O)cc2)S/C1=N/c1nccs1,inactive,–,inactive,–,–,"0% [at 17.1 µM, percent relative to cAMP agonist control]",-1.64% [at 30.8 µM],14.3% [at 30.8 µM]
Cc1ccc2nc(-c3ccco3)c(Cc3cccc(Cl)c3)n2c1,inactive,–,inactive,–,–,"2.28% [at 17.1 µM, percent relative to cAMP agonist control]",-5.77% [at 30.8 µM],14.3% [at 30.8 µM]
CCCCN1C(=O)C(NC(=O)c2ccc(C(C)(C)C)cc2)(C(F)(F)F)C(C(=O)OC)=C1C (stereo not given),inactive,inactive,inactive,inactive,inactive,–,–,–
O=C(NNc1cc(N2CCOCC2)nc(N2CCOCC2)n1)c1ccc([N+](=O)[O-])cc1,inactive,inactive,inactive,inactive,inactive,–,–,–
C=CCc1cccc(CNc2c(C)cc(C)cc2C)c1O,inactive,inactive,inactive,inactive,inactive,–,–,–
Cc1ccn2cc(-c3cccc(NC(=O)c4cccs4)c3)nc2c1,inactive,inactive,inactive,inactive,inactive,–,–,–
CC(=O)NS(=O)(=O)c1ccc(Nc2ccc([N+](=O)[O-])c3nonc23)cc1,inactive,–,inactive,–,–,"14.6% [at 17.1 µM, percent relative to cAMP agonist control]",-18.4% [at 30.8 µM],1.5% [at 30.8 µM]
Cc1ccccc1Cn1nnc2c(=O)[nH]c(C3CCCN(C(=O)c4ccc(C(C)(C)C)cc4)C3)nc21 (stereo not given),inactive,inactive,inactive,inactive,inactive,–,–,–
